# Experimental data: publication PMC12864922, “TDP-43 directly inhibits mRNA accumulation in neurites through modulation of mRNA stability”
# The full ranking holds about 9,900 sequences; the median of “r (bound/input frequency ratio)” is about 0.7, and the highest 2% start at about 6.5. What follows is part of a selection rich in the highest values, with near analogues and random picks from the rest.
# B1: ENSMUSG00000061578.1085|Ksr2|91:95 (ssRNA)
# RNA: GGGAGUUCUACAGUCCGACGAUCGCUUCGAUAUCCGCAUGCUAGAUUCUAUCCAGUGGCCAGCAAUACCCAAAAGCAGCCAACCAUGAAAAUAGAGGUUUGUAAUGUACAGAAGGCUGGGGGAGCUUUCAGGGCACACGCCAGUUAUGUACAGAUGUGAAGCUGAGGUCUGAAGGAAAUGGAGGAAGUAGGAAGAUCAGACUGGUUGAAUUAGAAGUCUGUCACUCUAGGUGCUAAGUGACCUUGGACCCAGUCAGUUCUUGGAUUUCUGUUGUAGCCCAGGCUAGCCUCGAACCCUUGAUCCCUCUUGCGGUCGCACUAGUGUGGAAUUCUCGGGUGUCAAGG
# B2: ENSMUSG00000058297.28|Spock2|83:87;91:104;113:124;138:144;153:162;168:193 (ssRNA)
# RNA: GGGAGUUCUACAGUCCGACGAUCGCUUCGAUAUCCGCAUGCUACCUGGACAACAGCAGGCAACUUAGCAAAUGGAUCCGGAAGUCAGUGCGGAGGACCCUGGCUCCAGUGGGGGAGGACUGGGGACACACGCUACACACAUACACACAUAUGAGAACACACACAUACAUGUGAGAUGUGACACACACAUGUGAGAACACACAUACUGAGAACACACACACACACACACACACACACAUGUGAGUCACCCAAAGGUCCCUAUGUUAUUGAUUUUCAAAUGCACACUUUCACACACAAGGAUACACUCUUGCGGUCGCACUAGUGUGGAAUUCUCGGGUGUCAAGG
# B3: ENSMUSG00000058297.27|Spock2 (ssRNA)
# RNA: GGGAGUUCUACAGUCCGACGAUCGCUUCGAUAUCCGCAUGCUAAAGAGACCUGGACAACAGCAGGCAACUUAGCAAAUGGAUCCGGAAGUCAGUGCGGAGGACCCUGGCUCCAGUGGGGGAGGACUGGGGAGUGUGGCUUGUGUGUAUGUGUGAUAUGAGAUGUGUGUGUAUGAUGUGAGAUGUGAGUGUGUGAUGUGAGAUGUGUGUAUGUGAGAUGUGUGUGUGUGUGUGUGUGUGUGUGAUGUGAGUCACCCAAAGGUCCCUAUGUUAUUGAUUUUCAAAUGCACACUUUCACACACAAGCUCUUGCGGUCGCACUAGUGUGGAAUUCUCGGGUGUCAAGG
# B4: ENSMUSG00000058297.29|Spock2 (ssRNA)
# RNA: GGGAGUUCUACAGUCCGACGAUCGCUUCGAUAUCCGCAUGCUACAACAGCAGGCAACUUAGCAAAUGGAUCCGGAAGUCAGUGCGGAGGACCCUGGCUCCAGUGGGGGAGGACUGGGGAGUGUGGCUUGUGUGUAUGUGUGAUAUGAGAUGUGUGUGUAUGAUGUGAGAUGUGAGUGUGUGAUGUGAGAUGUGUGUAUGUGAGAUGUGUGUGUGUGUGUGUGUGUGUGUGAUGUGAGUCACCCAAAGGUCCCUAUGUUAUUGAUUUUCAAAUGCACACUUUCACACACAAGGAUACACUAACACUCUUGCGGUCGCACUAGUGUGGAAUUCUCGGGUGUCAAGG
# B5: ENSMUSG00000058297.28|Spock2 (ssRNA)
# RNA: GGGAGUUCUACAGUCCGACGAUCGCUUCGAUAUCCGCAUGCUACCUGGACAACAGCAGGCAACUUAGCAAAUGGAUCCGGAAGUCAGUGCGGAGGACCCUGGCUCCAGUGGGGGAGGACUGGGGAGUGUGGCUUGUGUGUAUGUGUGAUAUGAGAUGUGUGUGUAUGAUGUGAGAUGUGAGUGUGUGAUGUGAGAUGUGUGUAUGUGAGAUGUGUGUGUGUGUGUGUGUGUGUGUGAUGUGAGUCACCCAAAGGUCCCUAUGUUAUUGAUUUUCAAAUGCACACUUUCACACACAAGGAUACACUCUUGCGGUCGCACUAGUGUGGAAUUCUCGGGUGUCAAGG
# B6: ENSMUSG00000031028.414|Tub|94:98;228:232;234:246;252:260 (ssRNA)
# RNA: GGGAGUUCUACAGUCCGACGAUCGCUUCGAUAUCCGCAUGCUAUUCUUUUUGGUCCUUGGCUGGGUAGCAAAUUGGUGAGAAGAGCAGCCUAGUCUGUAAGAGUGCAGGGCAGCUGGAACCUUAGGCAGCUCCUCUCAUACCUACCGGCUCCACACCCUAACACUCUCCACCCUCUGCUCCAAACCAGUUCUUCUGCAGAGUGGUGAUGUUAGCUUCCCCAGCUCCUCUCCAAGUCUAGCUUUUUCUGUCCUUCUGGCUCCAAGGUGCUCACACACACACACACACACACUGUCACACACACACUCUUGCGGUCGCACUAGUGUGGAAUUCUCGGGUGUCAAGG
# B7: ENSMUSG00000031028.183|Tub (ssRNA)
# RNA: GGGAGUUCUACAGUCCGACGAUCGCUUCGAUAUCCGCAUGCUAAGGGCACAUGUCUCUUGGUUACCUCACUGGUUAAUGGCAGAGUUGAGAACCUCAAAUUCUUUUGUUCCUACUGUUGCCCAGAAACUAGACUCUCUGACCUGCUAGGGUCUAUUCUGCAUGUCCUUUCUCUUCCCAGUUCCAGAGAUGAAACCCCUCCGAGUUAAUGUAUAAGGUUGGAAACCUUUCAGUAGGGAAUCAGGCAGUUCCCUGUUGAAAGUUGUCUGAGUUUUUGCACACCAUUCUGAUCUGAUGUGGCCUGUCUCUUGCGGUCGCACUAGUGUGGAAUUCUCGGGUGUCAAGG
# B8: ENSMUSG00000028439.343|Fam219a (ssRNA)
# RNA: GGGAGUUCUACAGUCCGACGAUCGCUUCGAUAUCCGCAUGCUACCAGUUCGCAUCCCCACCACUCAUCAUCUGGGCCCCAACGCUAGAACUCCCCCCACCGCAUCCCCACUGGGCUCUUUGACUCACCCUUCUAGAACAUGGGUGCCUCCUCUCUUUAGACUGCUGCCUUUGCCUCUGACUUCCUGUGGGAUUGAGAGCCAAGGGCCAGUGCCCUUGUGAGCGCACUAGUUCCGAAGCAGGCAAGGGCAUUAGGUGGUAUAUACAUAGCGGGUAGGGGUAGGAAGCUGGCAGCCUGCAGCUUCCUCUUGCGGUCGCACUAGUGUGGAAUUCUCGGGUGUCAAGG
# Target: TDP-43 (Homo sapiens, UniProt Q13148 1-414)
# Assay: RNA Bind-n-Seq with designed 260-mer pool; 25 mM Tris-HCl, 150 mM KCl, 3 mM MgCl2, BSA (printed 500 mg/mL), 20 units/mL SUPERase IN; pH not stated; 500 nM RNA pool, 1 h, 4 C; TDP-43 5, 50, 500 nM; high values mean tight binding
# Settings: protein: recombinant; tags: SBP (GST cleaved off with PreScission; pGEX-GST-SBP)
# In short: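 Duplicate measurements used two independent batches of recombinant SBP-tagged TDP-43, which was captured on streptavidin beads at 5, 50 or 500 nM. The beads were incubated with 500 nM of an in vitro-transcribed 260-nt 3′ UTR oligo pool for 1 h at 4 °C in 25 mM Tris-HCl, 150 mM KCl, 3 mM MgCl2, BSA and SUPERase IN. After washing, biotin elution, reverse transcription, PCR amplification and sequencing, binding was expressed as R: each oligo's normalized read abundance in the bound sample over its abundance in input.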
# Chain of TDP-43 (Q13148 whole entry): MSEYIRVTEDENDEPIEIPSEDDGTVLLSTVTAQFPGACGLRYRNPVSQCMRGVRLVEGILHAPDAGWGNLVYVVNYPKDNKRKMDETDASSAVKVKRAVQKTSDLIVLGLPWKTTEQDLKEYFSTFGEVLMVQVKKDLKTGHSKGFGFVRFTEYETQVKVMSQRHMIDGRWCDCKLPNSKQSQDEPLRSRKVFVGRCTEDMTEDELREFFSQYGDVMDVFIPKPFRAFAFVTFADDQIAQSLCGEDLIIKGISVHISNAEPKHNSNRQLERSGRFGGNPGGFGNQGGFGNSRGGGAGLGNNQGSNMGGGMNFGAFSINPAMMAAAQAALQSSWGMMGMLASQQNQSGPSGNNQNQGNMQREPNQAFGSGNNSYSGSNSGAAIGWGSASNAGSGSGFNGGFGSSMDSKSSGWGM
row,Binder,binding signal
1,B1,0.868 R (bound/input frequency ratio)
2,B2,3.52 R (bound/input frequency ratio)
3,B3,6.12 R (bound/input frequency ratio)
4,B4,6.82 R (bound/input frequency ratio)
5,B5,6.8 R (bound/input frequency ratio)
6,B6,2.86 R (bound/input frequency ratio)
7,B7,0.952 R (bound/input frequency ratio)
8,B8,0.735 R (bound/input frequency ratio)
